The panel holds about 83,000 compounds, 20% with a hit somewhere; the sample as a whole holds those more often.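 Method: cells in 96-well plates; compound added at one concentration; 48 h incubation; percent growth measured; values under 10 scored active.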 A number with no mark means an inactive call. Active and inactive are the calls of the source.

Assay in all cases: NCI-60 one-dose screen, 48 h (100 = growth as untreated, 0 = no growth, -100 = all killed)
Assay [1] concerns NCI-H226 lung. The settings on record: 10 µM unless noted.
The subject of assay [2] is NCI-H522 lung. Conditions: 10 µM unless noted.
In assay [3] the test system is COLO 205 colon. The settings on record: 10 µM.
The test system of assay [4] is SNB-75 CNS. Conditions: 10 µM unless noted.
Assay [5] has as its system PC-3 prostate. The settings on record: 10 µM unless noted.
Assay [6] concerns SK-MEL-5 melanoma. The settings on record: 10 µM unless noted.
The subject of assay [7] is EKVX NSCLC. Conditions: 10 µM unless noted.
Assay [8] concerns CAKI-1 renal. The settings on record: 10 µM unless noted.
For assay [9], the system named is CCRF-CEM leukemia. The settings on record: 10 µM unless noted.
For assay [10], the system named is RPMI-8226 leukemia. The settings on record: 10 µM unless noted.
Assay [11] relates to IGROV1 ovarian. The settings on record: 10 µM.
Assay [12] concerns MCF7 breast. Conditions: 10 µM unless noted.
Assay [13] has as its system HOP-92 NSCLC. Conditions: 10 µM unless noted.
Assay [14] deals with MALME-3M melanoma. The settings on record: 10 µM unless noted.
Assay [15] deals with HT29 colon. Conditions: 10 µM unless noted.
In assay [16] the test system is OVCAR-5 ovarian. Conditions: 10 µM unless noted.
Assay [17] concerns HS 578T breast. The settings on record: 10 µM unless noted.
The test system of assay [18] is OVCAR-3 ovarian. Conditions: 10 µM unless noted.

`CC(=O)[O][Hg][CH2]C1(C)COC(C)([CH2][Hg][O]C(C)=O)CO1` (centres undefined): the growth in [1] is 86.7%; in assay [2], -58.9% (active); in assay [3], -77.4% (active); in assay [4], 38%; in assay [5], 89.5%; in [6], -35.9% (active). For the same compound, the growth in [7] is 57.9%; in assay [8], -100% (active); in assay [9], -65.3% (active); in assay [10], 26%; in assay [11] it was -81% (active); in [12] it was -81.1% (active).

For the compound `N#CC1c2ccccc2C=CN1C(=O)c1ccc(N(CCCl)CCCl)cc1` (centres undefined), the growth in [1] was 78.2%; in [13] it was 81%; in assay [2] it was 69%; in assay [3], 103%; in [14] it was 85.4%; in assay [15] it was 98.7%. Further, the growth is 79.6% in assay [4]; 81.1% in [5]; 86.8% in assay [7]; 69.1% in assay [8]; 69.2% in assay [10]; 98.2% in assay [11]. Also, the growth in assay [12] was 83.5%.

Take `CC(=O)O[C@H]1CCC2(C)C(=CCC3C2CCC2(C)/C(=N/OC(=O)c4ccc(N(CCCl)CCCl)cc4)CCC32)C1` (some centres undefined): the growth in assay [1] was 101%; in assay [13], 76.1%; in assay [2], 27.6%; in assay [3] it was 69.7%; in assay [14] it was 92.2%; in assay [15] it was 32.6%. In addition, the growth in assay [4] is 22.5%; in assay [5] it was 47.8%; in assay [6] it was 73.2%; in [7], 23.1%; in assay [8], 50.2%; in assay [16], 81.7%. The growth in assay [11] was 11.6%; in assay [17], 27%; in assay [12], 39%.

As to `COc1cc(N(CCCl)CCCl)ccc1C=Nc1ccccc1C(=O)O`, the growth is 94.7% in [1]; 97.8% in [13]; 32.8% in assay [2]; 98.2% in assay [15]; 90.3% in assay [5]; 97.4% in assay [6]. Also, the growth in [8] is 98.7%; in assay [9], 97.5%; in assay [10] it was 97.2%; in assay [16], 108%; in assay [11], 84.1%; in assay [18], 97.8%. Moreover, the figures for the growth in [17] and in [12] were 81.5% and 93.7%, respectively.

Values taken from PubChem BioAssay (NCI).
